Our source for the binding signal values is publication PMC10668032, “Altered binding affinity of SIX1-Q177R correlates with enhanced WNT5A and WNT pathway effector expression in Wilms tumor”.

Over roughly 33,000 sequences, “e-score” has its median near -0.053; the highest 2% begin near 0.38. Only a selection was taken, and the highest values are over-represented in it overall.

In this experiment the target is T1, SIX1 homeodomain (reference allele) (human, UniProt Q15475 108-198).
T1 sequence: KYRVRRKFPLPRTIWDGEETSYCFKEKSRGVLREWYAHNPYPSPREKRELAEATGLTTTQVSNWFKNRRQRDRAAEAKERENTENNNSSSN
Put plainly: universal protein binding microarray; Universal all-10-mer PBM (8x60K, AMADID 030236), 300 nM GST-tagged protein, Alexa Fluor 488 anti-GST; buffer, salt, pH and temperature not stated (as in Berger); high values mean tight binding. The following applies: protein: ivt; tags: N-terminal GST; dsDNA, one strand shown. In short, it runs like this:
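GST-tagged homeodomains were made by in vitro transcription/translation and quantified by anti-GST western blot against a recombinant GST standard curve. They were applied in duplicate at 300 nM final concentration to universal 'all 10-mer' protein binding microarrays (8×60K format). Binding was quantified as 8-mer E-scores with the Universal PBM Analysis Suite.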
With AAGTGATC, the binding signal came out at 0.391 ± 0.00486 E-score.

As to AGGATACC, the binding signal is 0.457 ± 0.00534 E-score.

On to ACCTATCG, for which the binding signal was 0.236 ± 0.0191 E-score.

With ATCGGCTG, the binding signal worked out at 0.167 ± 0.0425 E-score.

Take GTTATACA: the binding signal was 0.151 ± 0.064 E-score.

Take GCATCCGA: the binding signal was 0.203 ± 0.0461 E-score.

For the sequence ATATCCAG, the binding signal is 0.373 ± 0.0215 E-score.

As to ATCCAGTA, the binding signal is 0.242 ± 0.0094 E-score.

Take ACTAATAC: the binding signal stood at 0.225 ± 0.029 E-score.

Turning to CCGATAAC, the binding signal turned out to be 0.239 ± 0.00451 E-score.

Take ATACTGTG: the binding signal stood at 0.226 ± 0.0353 E-score.

With ATTAGTGA, the binding signal was 0.152 ± 0.0306 E-score.

In the case of AGTATCTG, the binding signal came out at 0.317 ± 0.0419 E-score.

For the sequence ATCGTCTG, the binding signal was found to be 0.162 ± 0.0451 E-score.

For AGGATCAA, the binding signal was 0.352 ± 0.036 E-score.

With ATAGACAC, the binding signal was 0.285 ± 0.0262 E-score.

As for AGTAATAT, the binding signal was 0.236 ± 0.0691 E-score.

As for ACACCGCA, the binding signal is 0.351 ± 0.043 E-score.

As for GGCCGATA, the binding signal came to 0.29107 ± 0.000269 E-score.

On to ATCGGTTC, for which the binding signal came to 0.248 ± 0.0232 E-score.

On to CACGATAC, for which the binding signal was 0.438 ± 0.0144 E-score.

Turning to CGGATAAG, the binding signal was found to be 0.187 ± 0.0213 E-score.

As to AATGATAC, the binding signal was 0.467 ± 0.0253 E-score.

Consider GATAGGGA, for which the binding signal was found to be 0.376 ± 0.00884 E-score.

On to ATACCTCA, for which the binding signal was found to be 0.352 ± 0.0542 E-score.

Regarding AGGTATCA, the binding signal is 0.487 ± 0.00797 E-score.

As for GGAGATTA, the binding signal was found to be 0.197 ± 0.0921 E-score.

Take CGAGTATC: the binding signal came out at 0.435 ± 0.0231 E-score.

As for ATACCTGG, the binding signal is 0.27 ± 0.0557 E-score.

On to CAGCGATA, for which the binding signal came to 0.359 ± 0.0421 E-score.

In the case of ATCGATAG, the binding signal is 0.2745 ± 0.00192 E-score.

Turning to GATATGGA, the binding signal was found to be 0.423 ± 0.00533 E-score.

In the case of ATGCGATA, the binding signal stood at 0.394 ± 0.037 E-score.

For ATACGATA, the binding signal is 0.419 ± 0.0297 E-score.

With TATCTAAA, the binding signal amounted to 0.301 ± 0.0245 E-score.

CAGGTAGA: the binding signal came out at 0.15 ± 0.00481 E-score.

For the sequence ACGTATAG, the binding signal was 0.189 ± 0.0603 E-score.

Take CCGACACC: the binding signal turned out to be 0.438 ± 0.013 E-score.

Turning to ACTACGAT, the binding signal is 0.1669 ± 0.00123 E-score.

AGGAATCC: the binding signal turned out to be 0.197 ± 0.00841 E-score.

GATCCTAC: the binding signal came to 0.32 ± 0.0262 E-score.

For the sequence CAGATGAG, the binding signal amounted to 0.203 ± 0.0236 E-score.

As to ATAGGCGG, the binding signal turned out to be 0.1969 ± 0.00138 E-score.

Turning to ATATAGTC, the binding signal is 0.209 ± 0.0236 E-score.

As to TATGCGAA, the binding signal came out at 0.164 ± 0.0286 E-score.

As to ATACGTAG, the binding signal was determined as 0.276 ± 0.0521 E-score.

As to ACACCGCC, the binding signal turned out to be 0.321 ± 0.0533 E-score.

As to GATCACAC, the binding signal worked out at 0.351 ± 0.0284 E-score.

As to CCAGATCC, the binding signal turned out to be 0.332 ± 0.0766 E-score.

GATATATC: the binding signal amounted to 0.441 ± 0.0284 E-score.

On to ATCCAGCA, for which the binding signal turned out to be 0.198 ± 0.0454 E-score.

In the case of ACCGAGAT, the binding signal is 0.26507 ± 0.000212 E-score.

Take CGATGGAG: the binding signal amounted to 0.167 ± 0.00841 E-score.

For CTATCTCC, the binding signal stood at 0.217 ± 0.0476 E-score.

ATACCCGG: the binding signal amounted to 0.407 ± 0.0266 E-score.

As for AGTGAGAT, the binding signal came to 0.306 ± 0.0146 E-score.

For the sequence AGATATGC, the binding signal was determined as 0.353 ± 0.0369 E-score.

On to TATCCTCA, for which the binding signal amounted to 0.37 ± 0.037 E-score.

Take CTGGGATA: the binding signal is 0.266 ± 0.0214 E-score.

Consider ATATGGAC, for which the binding signal worked out at 0.173 ± 0.0129 E-score.

Turning to CCGATACG, the binding signal was 0.425 ± 0.0199 E-score.

Take GTATAGAA: the binding signal came out at 0.215 ± 0.0496 E-score.

Consider TACCCACA, for which the binding signal turned out to be 0.196 ± 0.0401 E-score.

Regarding CATATGCC, the binding signal came to 0.162 ± 0.0394 E-score.

Turning to CCGGATGA, the binding signal is 0.275 ± 0.0448 E-score.

With ATCAAGAT, the binding signal turned out to be 0.209 ± 0.0291 E-score.

For AATGAGCC, the binding signal worked out at 0.158 ± 0.0559 E-score.

In the case of ATCTCTTG, the binding signal worked out at 0.224 ± 0.039 E-score.

As to CGTAATAC, the binding signal stood at 0.256 ± 0.0115 E-score.

In the case of AGATCGGG, the binding signal turned out to be 0.294 ± 0.0193 E-score.

Take GAATCCGA: the binding signal is 0.188 ± 0.0166 E-score.

On to CTGCTATC, for which the binding signal turned out to be 0.292 ± 0.00957 E-score.

Regarding GATAGCAA, the binding signal was determined as 0.202 ± 0.0434 E-score.

As for CAATCCAC, the binding signal came to 0.168 ± 0.0919 E-score.

As for GGGATCCC, the binding signal was found to be 0.415 ± 0.0591 E-score.

Consider GTTGGATA, for which the binding signal was determined as 0.295 ± 0.00342 E-score.

As for ACTATCCC, the binding signal worked out at 0.294 ± 0.0143 E-score.

With ATACCGCA, the binding signal is 0.4061 ± 0.00272 E-score.

In the case of GACAATCC, the binding signal turned out to be 0.18 ± 0.0145 E-score.

On to CCTATATC, for which the binding signal worked out at 0.352 ± 0.0286 E-score.

On to ACACGGAT, for which the binding signal is 0.4012 ± 0.00112 E-score.

With GGTTATCA, the binding signal is 0.21 ± 0.00931 E-score.

With AGTATAAG, the binding signal came to 0.161 ± 0.0893 E-score.

Consider CACGATAG, for which the binding signal was determined as 0.245 ± 0.0038 E-score.

For CGTGATAC, the binding signal amounted to 0.4798 ± 0.000721 E-score.

As for CCTATGTA, the binding signal worked out at 0.156 ± 0.0122 E-score.

With ATAGATAT, the binding signal was 0.389 ± 0.0559 E-score.

Take ATACTTAA: the binding signal stood at 0.19 ± 0.132 E-score.
